Consider 30 compounds from PubChem BioAssay (NCATS).

Inconclusive results are not listed. A call without a number means that no potency is given here. Where a structure was tested more than once in an assay, its records may differ in their call. Activity calls are given as the source filed them. Unless noted, the call rests on the fitted dose curve; in most records, active means well fitted curve in the direction sought with a large enough effect in the repeat runs; inconclusive means weak or mixed curves; inactive means no such curve, though single readings can be large; an effect the other way counts as inactive or inconclusive.
Potency means the concentration at half of the fitted maximal effect.

Cytochrome P450 2C9 (Homo sapiens), sequence (P11712 whole entry, looked up): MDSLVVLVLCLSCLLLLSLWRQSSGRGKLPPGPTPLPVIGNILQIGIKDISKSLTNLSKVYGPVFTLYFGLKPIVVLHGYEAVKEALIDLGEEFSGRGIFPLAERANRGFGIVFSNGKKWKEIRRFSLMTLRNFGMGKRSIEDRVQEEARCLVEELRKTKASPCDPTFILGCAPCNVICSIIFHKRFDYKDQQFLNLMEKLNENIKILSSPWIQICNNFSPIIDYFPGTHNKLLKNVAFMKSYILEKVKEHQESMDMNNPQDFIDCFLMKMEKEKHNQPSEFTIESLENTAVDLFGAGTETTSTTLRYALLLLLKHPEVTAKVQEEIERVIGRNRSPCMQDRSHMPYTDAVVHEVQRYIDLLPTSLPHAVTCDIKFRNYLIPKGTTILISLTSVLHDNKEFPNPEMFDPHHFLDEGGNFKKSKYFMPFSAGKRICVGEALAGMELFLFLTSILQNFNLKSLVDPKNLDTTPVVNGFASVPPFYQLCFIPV

The first experiment has as its target Cytochrome P450 2C9 (Homo sapiens) (UniProt P11712). Kind of experiment: Cytochrome P450 family 2 subfamily C member 9 (CYP2C9) small molecule antagonists: luciferase biochemical (cell-free) qHTS assay (AID 1645842). Further: nearly all actives have a fitted effect of over 55% in size. To be noted: P450-Glo CYP2C9 enzyme assay, luciferin luminescence; series mostly up to 57.4 µM. In a few lines:
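P450-Glo CYP2C9 system: proluciferin substrate with enzyme in mix containing 0.4% BSA, 10 min at room temperature, then NADPH regeneration solution added and incubated 1 h at 37C. Detection reagent stopped reaction; luminescence read after 20 min as RLU.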
Regarding `CCCCCCCCCCOCC(O)CN` (stereo not drawn), the Potency was 10.8 µM (active).
Turning to `CCOC(=O)[C@H](CCc1ccccc1)N[C@@H](C)C(=O)N1Cc2ccccc2C[C@H]1C(=O)O`, the Potency is 6.92 µM (active) and inactive.
For `COc1cccc(CCc2ccccc2OCC(CN(C)C)OC(=O)CCC(=O)O)c1` (stereo not drawn), the Potency entry is “inactive”.
On to `CC(C)(C(=O)c1cccnc1)c1cccnc1`, for which the Potency result was “inactive”.
On the same count and under the same terms, the result for `O=C(COc1ccc(Cl)cc1)N1CCN(Cc2ccc3c(c2)OCO3)CC1` reads 12.3 µM (active); that for `Nc1ccn([C@@H]2O[C@H](CO)[C@@H](O)C2(F)F)c(=O)n1`, “inactive”; that for `CCN(CCCc1ccccc1)CCCc1ccccc1`, “inactive”.
`Oc1c(Cl)cc(Cl)cc1Sc1cc(Cl)cc(Cl)c1O`: the Potency is 6.01 µM (active).
For `CCOC(=O)n1ccn(C)c1=S`, the Potency result is “inactive”.
Take `COc1cc(/C=C/C(=O)O[C@H]2CC[C@]34C[C@]35CC[C@]3(C)[C@@H]([C@H](C)CCC=C(C)C)CC[C@@]3(C)[C@@H]5CC[C@H]4C2(C)C)ccc1O`: the Potency entry is “inactive”.
Take `CNC(=O)CN(CCN(CCN(CC(=O)[O-])CC(=O)NC)CC(=O)[O-])CC(=O)[O-].O.[Gd+3]`: the Potency result is “inactive”.
Still for that read-out and setting: for `CCCCOc1ccc(OCCCN2CCOCC2)cc1` the value was “inactive”; for `Oc1ccc(Cl)c2cccnc12`, “inactive”; for `CC(=O)O[C@]1(C(C)=O)CC[C@H]2[C@@H]3C[C@H](C)C4=CC(=O)CC[C@]4(C)[C@H]3CC[C@@]21C`, 3.09 µM (active).
With `CCCOC(C(=O)OC1CCN(C)CC1)(c1ccccc1)c1ccccc1`, the Potency result is “inactive”.
On to `NC[C@H]1O[C@H](O[C@H]2[C@H](O[C@@H]3O[C@H](CO)[C@@H](O)[C@H]3O)C(O)[C@H](N)C[C@@H]2N)[C@H](N)[C@@H](O)[C@@H]1O` (stereo partly drawn), for which the activity change, negative = inhibition is 8.72% [at 11.5 µM] (inactive).
With `Cc1c(C)n(CCN(C)C)c2ccc(C(=O)OCCN(C)C)cc12`, the Potency entry is “inactive”.
For the compound `CCCCN1CCCC1C(=O)Nc1c(C)cc(C)cc1C` (stereo not drawn), the Potency result is “inactive”.
On to `COc1cc2c(cc1OC)C(C(C(=O)N(CCc1ccc(OC)c(OC)c1OC)CCc1ccc(OC)c(OC)c1OC)c1ccccc1)=NCC2` (stereo not drawn), for which the Potency was 4.36 µM (active).
The same measure, in the same setting: the result for `O=C1OC2(c3ccc(O)cc3Oc3cc(O)ccc32)c2ccccc21` reads “inactive”.
Same read-out and setting: the result for `C[C@@H]1C[C@H]2[C@@H]3CCC4=CC(=O)C=C[C@]4(C)[C@@]3(F)[C@@H](O)C[C@]2(C)[C@H]1C(=O)CO` reads 11 µM (active).
Regarding `CN1CCC(=C2c3ccccc3Sc3ccccc32)CC1`, the Potency result was “inactive”.
As for `CC(C)N=C(N)/N=C(\N)Nc1ccc(Cl)cc1`, the Potency entry was “inactive”.
Same read-out and setting: the result for `O=C(CCN1CCC(c2ccccc2)C1)c1ccc2c(c1)OCCO2` (stereo not drawn) reads “inactive”; that for `CO/N=C1\CN(c2nc3c(cc2F)c(=O)c(C(=O)O)cn3C2CC2)CC1CN` (stereo not drawn), “inactive”; that for `CN(C)CC/C=C1\c2ccccc2Sc2ccc(Cl)cc21`, “inactive”.
Regarding `COC1=CC(=O)C[C@@H](C)[C@]12Oc1c(Cl)c(OC)cc(OC)c1C2=O`, the Potency entry is “inactive”.
The same measure, in the same setting: the result for `c1ccc(OCc2ccc(CCCN3CCOCC3)cc2)cc1` reads “inactive”; that for `NC(=O)C(=O)N/N=C/c1ccc([N+](=O)[O-])o1`, “inactive”.

System in the next experiment: not listed separately
Nature of the experiment: Primary qHTS for inhibitors of nuclear receptor binding SET domain protein 2 (NSD2) in an isogenic RCH-ACV NSD2 p.E1099K mutant (9B) (AID 1645876; active means well fitted curve in the direction sought with a large enough effect; an effect the other way counts as inactive or inconclusive; further: nearly all actives have a fitted effect of over 70% in size). To be noted: RCH-ACV NSD2 E1099K (9B) viability, CellTiter-Glo, 72 h; series mostly up to 44.9 µM. In general terms: In qHTS, concentration-response curves come from the screen itself.
With `CNC(=O)CN(CCN(CCN(CC(=O)[O-])CC(=O)NC)CC(=O)[O-])CC(=O)[O-].O.[Gd+3]`, the Potency entry was “inactive”.
Still for that read-out and setting: the result for `CC(=O)O[C@]1(C(C)=O)CC[C@H]2[C@@H]3C[C@H](C)C4=CC(=O)CC[C@]4(C)[C@H]3CC[C@@]21C` reads 25.8 µM (active).
As for `CN1CCC(=C2c3ccccc3Sc3ccccc32)CC1`, the Potency is 16.8 µM (active).
Still for that read-out and setting: for `O=C(CCN1CCC(c2ccccc2)C1)c1ccc2c(c1)OCCO2` (stereo not drawn) the value was 2.37 µM (active); for `CN1CCC[C@@H]1c1cccnc1`, “inactive”.

System in another experiment: not listed separately
Nature of the experiment: Primary qHTS for inhibitors of nuclear receptor binding SET domain protein 2 (NSD2) in an RCH-ACV wild type WT cells (2C) (AID 1645877; active means well fitted curve in the direction sought with a large enough effect; an effect the other way counts as inactive or inconclusive; further: nearly all actives have a fitted effect of over 70% in size). Conditions: RCH-ACV (leukaemia line) NSD2 WT (2C) viability, CellTiter-Glo, 72 h; series mostly up to 44.9 µM.
For `CNC(=O)CN(CCN(CCN(CC(=O)[O-])CC(=O)NC)CC(=O)[O-])CC(=O)[O-].O.[Gd+3]`, the Potency result was “inactive”.
Same read-out and setting: the result for `CN1CCC(=C2c3ccccc3Sc3ccccc32)CC1` reads 11.9 µM (active); that for `O=C(CCN1CCC(c2ccccc2)C1)c1ccc2c(c1)OCCO2` (stereo not drawn), 2.99 µM (active).
For the compound `CN1CCC[C@@H]1c1cccnc1`, the Potency result is “inactive”.
